Source: PubChem BioAssay AID504692 (The Scripps Research Institute Molecular Screening Center, 2011)
About 2,000 (0.59%) of roughly 340,000 compounds were called active. The full list was thinned out, with actives kept by preference. A number with no mark means an inactive call. Rule as the data show it: active = activation mostly above about 9.5% (no sharp cut-off); inactive = mostly below about 7.6%.

target: 5-hydroxytryptamine receptor 5A (Homo sapiens) (UniProt P47898); test: HTR5A agonists in luminescence cell assay, primary screen, counter-screen for OPRM1-OPRD1 heterodimer agonist project, full-deck HTS (AID 504692); conditions: cell-based, at 9.3 µM, active compounds read high;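 also: 0% = cells with vehicle only and 100% = reference agonist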
Sequence (P47898 whole entry, looked up): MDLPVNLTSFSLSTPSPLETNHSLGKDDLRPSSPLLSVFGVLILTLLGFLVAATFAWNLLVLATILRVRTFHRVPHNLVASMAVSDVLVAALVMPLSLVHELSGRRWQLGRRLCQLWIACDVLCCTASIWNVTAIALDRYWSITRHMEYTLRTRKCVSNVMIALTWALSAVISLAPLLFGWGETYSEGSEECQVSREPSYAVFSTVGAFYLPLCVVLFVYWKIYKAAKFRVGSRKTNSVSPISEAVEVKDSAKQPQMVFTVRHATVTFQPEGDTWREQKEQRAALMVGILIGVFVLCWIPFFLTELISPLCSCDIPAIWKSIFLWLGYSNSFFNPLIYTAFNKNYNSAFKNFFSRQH

Compound | activation
CC(C)(C)NC(=O)COC(=O)c1cc(Cl)ccc1[N+](=O)[O-] | 7.24%
O=C(Nc1cccc(S(=O)(=O)N2CCCC2)c1)c1cncc(Br)c1 | 0.81%
CCN(CC)C(=O)c1nc[nH]c1C(=O)N(C)Cc1ccccc1 | -1.14%
CN(C)CCCNC(=S)N1CCC(c2nc3ccccc3[nH]2)CC1 | 11.5% (active)
Cc1nn(CC(=O)NCc2ccccn2)c(C)c1[N+](=O)[O-] | -1.81%
Cc1ccc(-n2c(=O)cc(N3CCN(Cc4ccccc4)CC3)[nH]c2=O)cc1 | 7.71%
Cc1ccc(NC(=O)COc2ccc(/C=C3/NC(=O)NC3=O)cc2)cc1 | 1.1%
CCn1c(SCC(=O)Nc2ccc3c(c2)OCCO3)nnc1-c1ccncc1 | 3.29%
COc1ccc(Cl)cc1NC(=O)C(C)N1CCc2ccccc21 (centres undefined) | 1.38%
Cc1ccc(CN2CCN(Cc3ccc(OCCO)cc3)CC2CCO)o1 (centres undefined) | 15% (active)
CN(c1ccccc1)S(=O)(=O)c1cc(C(=O)OCC(=O)N2CCN(C(=O)c3ccco3)CC2)ccc1Cl | 3.06%
CN(c1ccccc1)S(=O)(=O)c1cc(C(=O)N2CCN(c3ncccn3)CC2)ccc1Cl | 15.4% (active)
CC1Cc2ccccc2N1S(=O)(=O)c1cccc(C(=O)NCC(c2ccco2)N2CCCC2)c1 (centres undefined) | 2.58%
COc1c(N2CCN(C(=S)Nc3ccccc3F)C(C)C2)c(F)cc2c(=O)c(C(=O)O)cn(C3CC3)c12 (centres undefined) | -0.11%
O=C(O)COc1ccc(/C=N/O)cc1Br | 1.32%
CNC(=S)NNC(=O)c1sccc1OCc1ccccc1 | 6.65%
Cc1ccc(S(=O)(=O)N(CC(=O)NCCSC2CCCCC2)c2ccccc2F)cc1 | 2.64%
CCc1ccc(NC(=O)CN2C(=O)COc3ccc(S(=O)(=O)N4CCCC4)cc32)cc1 | 0.59%
CSc1nc2sc3c(c2c(=O)[nH]1)CCc1ccccc1-3 | 12.1% (active)
O=C(c1cccnc1)N(Cc1ccccc1)C(=O)c1cccnc1 | 5.83%
CCOC(=O)c1c(C)[nH]c(C(=O)OCC(=O)N2CCCC2=O)c1C | -3.02%
CC1CCN(S(=O)(=O)c2nnc(NC(=O)COc3ccccc3F)s2)CC1 | 18.1% (active)
CC[C@]12c3[nH]c4cc(CCC(=O)N(C)C)ccc4c3CCN1C(=O)[C@@H](CC(=O)NCCCn1ccnc1)C[C@@H]2C(=O)N1CCN(C(=O)C2CC2)CC1 | 2.93%
O=C(COc1ccc(S(=O)(=O)Nc2cccc(C(F)(F)F)c2)cc1)N1CCOCC1 | 1.4%

Compound | activation
O=C(c1ccco1)N1CCN(Cc2cccc(C(F)(F)F)c2)CC1 | 4.8%
CC(Cc1ccccc1)C(=O)N(C)Cc1ccccc1 (centres undefined) | 12.5% (active)
COc1ccc(N2CCN(C(=O)Cn3cnc4sc(C)c(S(=O)(=O)N5CCOCC5)c4c3=O)CC2)cc1 | -1.42%
CC1CCN(S(=O)(=O)c2ccc3c(c2)n(C)c(=O)n3C)CC1 | 4.68%
Cc1nc2ccccc2c(C(=O)O)c1-c1ccccn1 | -0.26%
Cc1ccc(CN2C(=O)N/C(=C/c3cc(C)n(-c4ccccn4)c3C)C2=O)cc1 | 1.53%
O=C(COC(=O)c1cc[n+]([O-])cc1)Nc1ccc(Cl)c(C(F)(F)F)c1 | 3.73%
O=S(=O)(NN=C1CCCCCCC1)c1ccc(Br)cc1 | 9.89% (active)
COc1ccccc1CNC(=O)C1CCN(S(=O)(=O)c2ccc3c(c2)CC(C)N3C(=O)C2CC2)CC1 (centres undefined) | -0.1%
COc1ccc2c(CC(=O)OCC(=O)Nc3ccccc3[N+](=O)[O-])coc2c1 | -1.41%
COc1ccc(C(CCN(Cc2ccc(OC)c(OC)c2)C(=O)CCl)c2ccccc2)cc1 (centres undefined) | 44.4% (active)
N#Cc1c(C(F)(F)F)cc(-c2ccc(Cl)cc2)nc1SCC(=O)O | -1.06%
CCC(=O)Nc1ccc(C(=O)Nc2cc(C)on2)cc1 | 6.16%
COC(=O)c1cc(C)sc1NC(=O)CC1Nc2ccccc2NC1=O (centres undefined) | 2.14%
COc1ccccc1CNC(=O)COn1nnc2ccc(S(=O)(=O)N3CCOCC3)cc21 | -2.13%
Cc1ccc(C2CCN(C(=S)Nc3cccc(Cl)c3)C2)cc1 (centres undefined) | 1.97%
O=C(NCCCN1CCCC1=O)c1ccc(S(=O)(=O)Nc2ccccc2)cc1 | -1.42%
COc1ccc(N(CC(=O)NC2CCCC2)C(=O)CS(=O)CC(=O)Nc2ccc3c(c2)OCO3)cc1 (centres undefined) | 1.5%
O=C(COC(=O)CCCNC(=O)c1ccc(Cl)cc1)Nc1cc(Cl)ccc1Cl | 7.08%
CCc1ccc(NC(=O)CN2C(=O)CSC2=O)cc1 | 13.7% (active)
CCN(CC(=O)Nc1ccc(S(=O)(=O)N2CCCC2)cc1)CC(=O)Nc1cccc(OC)c1 | -2.62%
CN(Cc1ccccc1F)C(=O)C(Cc1ccccc1)NC(=O)c1ccccc1 (centres undefined) | -1.74%
Cc1ccc(S(=O)(=O)N2CCN(C(=O)COC(=O)/C=C/c3cccc(Cl)c3)CC2)c(C)c1 | 8.67%
CC(C)(C)n1ncc2c(=O)n(Cc3ccc(Cl)cc3)cnc21 | 3.5%

Compound | activation
O=c1/c(=C/c2ccc(CNS(=O)(=O)c3ccccc3)o2)sc2n1CCN=2 | -6.78%
CC(=O)c1cccc(OCc2cc(C(=O)NC(C)Cc3cccnc3)no2)c1 (centres undefined) | 2.99%
COc1ccc(Br)cc1S(=O)(=O)N1CCN=C1C | 2.3%
Cc1ccc(S(=O)(=O)Nc2nc(CN3CCOCC3)nc3sc(C)c(C)c23)cc1 | 7.7%
Cc1ccc(-c2csc(SCC(=O)Nc3cc(C)on3)n2)cc1 | 14.7% (active)
COc1ccc(S(=O)(=O)Nc2cc(C)on2)cc1NC(C)=O | 1.04%
C/C=C/C(=O)OCC(=O)Nc1ccc(F)cc1Cl | 6.73%
Cc1c(C2=CCN(S(=O)(=O)c3ccc(Cl)cc3)CC2)c2ccccc2n1C | 1.24%
CC1C(C)N(C(=O)CCl)c2ccccc2N1C(=O)CCl (centres undefined) | 8.76% (active)
COC(=O)COc1ccc2c(c1C)O/C(=C\c1ccco1)C2=O | -6.31%
COc1ccc2[nH]cc(CCN3C(=O)c4ccc(C(=O)O)cc4C3=O)c2c1 | 27% (active)
CCCNC(=S)NC1CC2CCCC(C1)N2CC(C)C (centres undefined) | 4.6%
CN(c1ccccc1)S(=O)(=O)c1ccc(C(=O)N2CCN(c3ccccc3Cl)CC2)cc1 | 0.22%
CCN(CC(=O)Nc1cccc(S(=O)(=O)N2CCCCC2)c1)Cc1ccccc1 | 15.5% (active)
O=C(NC1(C(F)(F)F)N=C2SCCN2C1=O)c1ccco1 (centres undefined) | 3.99%
CC(=O)c1c(C)[nH]c(C(=O)OCC(=O)NCCC(C)C)c1C | -1.47%
CCc1ccc(C(=O)OCC(=O)Nc2cccc(S(=O)(=O)NC3=NCCCCC3)c2)cc1 | 7.2%
CC(NC(=S)NNS(=O)(=O)c1ccc(C(C)(C)C)cc1)c1ccccc1 (centres undefined) | -3.78%
Cc1ccccc1OCC(=O)Nc1nnc(S(=O)(=O)N2CCCC2)s1 | 4.03%
NC(=O)c1ccc(N2CCOCC2)nc1 | 5.3%
CCOc1ccc(CN2CCN(Cc3ccc(C)o3)CC2CCO)cc1 (centres undefined) | -1.69%
CCSc1nc2sc3c(c2c(=O)[nH]1)CC(C)(C)OC3 | 2.29%
CC(=O)N1CCN(S(=O)(=O)c2ccc(C)c([N+](=O)[O-])c2)C1C(C)C (centres undefined) | 0.82%
CN(CC(=O)Nc1ccccc1Cl)C(=O)COc1cccc2c1OC(C)(C)C2 | 2.73%

Compound | activation
CCOc1cc(N2CCOCC2)c(OCC)cc1NC(=O)c1cc(C)nc2ccccc12 | 14.2% (active)
Cc1ccc(C(=O)Nc2nc3ccc(Cl)cc3s2)o1 | 5.48%
NC(=O)N1CCCC1C(=O)Nc1ccc(Cl)c(Cl)c1 (centres undefined) | 1.66%
Cc1ccc(-c2noc(CCC(=O)Nc3ccccc3N3CCN(C)CC3)n2)cc1 | -1.14%
O=C1COc2ccc(C(=O)COC(=O)C3CC(O)CN3S(=O)(=O)c3ccc(Cl)cc3)cc2N1 (centres undefined) | 2.08%
COc1cc(OC)cc(C(=O)Nc2ccc(-c3nc4ccccc4o3)c(O)c2)c1 | 13.9% (active)
CCCOc1cccc(C(=O)Nc2ccccc2C(=O)N2CCN(C)CC2)c1 | -7.36%
CCCCCOC(=O)c1ccc(N2C(=O)C3C4C=CC(C4)C3C2=O)cc1 (centres undefined) | -1.59%
Cc1ccc(C2=N/C(=C\c3ccc(OS(=O)(=O)c4ccc(C)cc4)cc3)C(=O)O2)cc1 | 0.86%
NC(=O)c1ncn([C@@H]2O[C@H](CNCc3cnc(N4CCOCC4)s3)[C@@H](O)[C@H]2O)n1 | -1.96%
CCCCCN(C(=O)NC(=O)Nc1ccccc1OC)S(C)(=O)=O | -1.57%
Cc1ccc(C(=O)N/C(=C/c2ccco2)C(=O)NCCc2c[nH]c3ccccc23)cc1C | 20.3% (active)
Cc1cc(-c2ccc(C)c(S(=O)(=O)NC(C)Cc3ccco3)c2)on1 (centres undefined) | 11.8% (active)
COc1ccccc1C(=O)Nc1cccc(C(=O)N2CCOCC2)c1 | 3.58%
COc1ccc(C2CC(c3cccs3)=Nc3ccccc3S2)cc1OC (centres undefined) | 0.29%
COc1cccc2sc(N(CCCN(C)C)C(=O)CCS(=O)(=O)c3ccccc3)nc12 | 8.64%
O=C(CNCc1ccco1)Nc1cc(S(=O)(=O)N2CCOCC2)ccc1N1CCCC1 | 16.7% (active)
O=C(CN(C(=O)c1csnn1)c1cccc(F)c1)NCc1ccc(F)cc1 | -2.96%
COCCCNC(=O)CN1CCN(Cc2ccccc2Cl)C1=O | 2.41%
CC(C)(C)OC(=O)N1CCC(NC(=O)c2[nH]cnc2C(=O)N[C@@H](Cc2ccccc2)C(=O)OCc2ccccc2)CC1 | 38% (active)
N#CCCN(C(=O)COC(=O)c1ccc2c(c1)OCCO2)c1ccccc1 | 5.45%
O=S(=O)(c1cccc(-c2nnc(SC(F)F)n2-c2ccccc2)c1)N1CCCCC1 | 0.34%
